From PubChem BioAssay (Tox21)
Records with an inconclusive call do not appear. Active and inactive are the calls of the source. Calls follow the shape of the dose curve; as a rule, active = well fitted inhibition curve with a large enough effect in the repeat runs; inconclusive = weak or mixed curves; inactive = flat fitted curve, though single readings scatter. Positions of bridges follow the written chain, without caps; N, C: chain ends. Where a SMILES comes first, the peptide text is derived from it. Non-standard residues stand in square brackets, D forms with d. Residues, ends and D or L forms follow the SMILES beside them. hArg = N=C(N)NCCCC[C@H](N)C(=O)O; Mpa = O=C(O)CCS

Assay: qHTS assay to identify small molecule HDAC inhibitors (AID 1259364); also: top concentration of the series differs between compounds; nearly all actives have a fitted effect of over 45% in size
Details: HCT-116 HDAC-Glo I/II luminescence, 2 h; series mostly up to 92.4 µM; activity change, negative = inhibition: at the top concentration
Excerpt: U.S. Tox21 Program National Center for Advancing Translational Sciences [NCATS] NIH Chemical Genomics Center [NCGC] U.S. Environmental Protection Agency [EPA] National Institutes of Environmental Health Sciences [NIEHS] National Toxicology Program [NTP] U.S. Food and Drug Administration [FDA] Tox21 Assay Overview: Histone deacetylases (HDACs) are a group of epigenetic enzymes that regulate gene expression by histone deacetylation. HDACs are capable of introducing epigenetic modifications and such aberrations contribute to the onset and progression of several human diseases, thus making HDACs a popular therapeutic target. For identifying endogenous class I/II HDAC inhibitors a homogenous, luminogenic HDAC I/II cell based assay was used to measure the relative activity of class I and II HDACs from cells. Wild type HCT-116 cells were used to screen Tox21 libraries for identifying class I/II HDAC inhibitors.
Tox21 Assay Protocol Summary: HCT-116 cells were dispensed at 1,500 per well in 5uL of culture medium into white solid bottom 1536-well plates (Greiner Bio-One, Monroe, NC) using a Multidrop Combi (Thermo Scientific, Waltham, MA) dispenser. The assay plates were incubated at 37 C and 5% CO2 for an overnight, and then 23nL of compounds dissolved in DMSO and positive control were transferred using a Pintool station (Wako, San Diego, CA). The assay plates were incubated at 37C and 5% CO2 for 2hr. After compound treatment, 4uL of HDAC-Glo reagent (Promega Corporation, Madison, WI) was added to each well of the assay plates using Flying Reagent Dispenser (FRD, Aurora Discovery, San Diego, CA) and incubated the assay plates at room temperature for 30min. The luminescence signal was quantified using a ViewLux plate reader (Perkin Elmer, Shelton, CT).
% is scaled to controls: 0 for no effect and ±100 for the full control effect.

| Structure (SMILES) | activity change, negative = inhibition |
| --- | --- |
| OC1(c2ccc(Cl)cc2)CCNCC1 | 3.99% [at 42.5 µM] (inactive) |
| CC1CCc2c(N3CCC(O)CC3)c(F)cc3c(=O)c(C(=O)O)cn1c23 (stereo not given) | -11.2% [at 42.5 µM] (inactive) |
| CC(C)OC(=O)CCC(=O)OC(C)C | -0.93% (inactive) |
| Cc1ccc(C(=O)O)cc1[N+](=O)[O-] | -1.04% (inactive) |
| CN(C)C(C)(C)CO | 7.55% (inactive) |
| O=C1OCCO1 | 3.03% (inactive) |
| O=C1c2ccccc2C(=O)c2cc(Cl)ccc21 | -13.5% [at 8.39 µM] (inactive) |
| CC(=O)CC(=O)Nc1ccc(C)cc1C | 0.0074% (inactive) |
| CC(O)COC(C)(C)C (stereo not given) | 0.701% (inactive) |
| COc1cc2c(cc1OC)CN(C(=O)[C@H](C)N[C@@H](CCc1ccccc1)C(=O)O)[C@H](C(=O)O)C2 | 0.637% [at 42.5 µM] (inactive) |
| O=C=NCC1CCCC(CN=C=O)C1 (stereo not given) | 11.8% (inactive) |
| CC(=O)O[C@@H]1CC2CCC1(C)C2(C)C (stereo not given in full) | 6.59% (inactive) |
| Cc1c(C(=O)c2c[nH]n(C)c2=O)ccc(S(C)(=O)=O)c1C1=NOCC1 | -7.47% [at 42.5 µM] (inactive) |
| CCCCCCCCCOC(=O)c1ccccc1C(=O)OCCCCCCCCC | 2.83% (inactive) |
| CCCC(=O)Nc1ccc(OCC(O)CNC(C)C)c(C(C)=O)c1 (stereo not given) | -0.15% [at 42.5 µM] (inactive) |
| c1ccc2c(CC3=NCCN3)cccc2c1 | -9.78% [at 42.5 µM] (inactive) |
| CN(C)CCCO[C@@H]1[C@H]2OC(C)(C)O[C@H]2O[C@@H]1C(O)CO (stereo not given in full) | 5.75% [at 42.5 µM] (inactive) |
| CCCCCCCCCOC(=O)CCCCC(=O)OCCCCCCC | -3.11% (inactive) |
| CCCCCCCCCCCCCCCCCC#N | -1.38% (inactive) |
| C[C@]12CCC(=O)C=C1CC[C@H]1[C@@H]3CC[C@](O)(C(=O)CO)[C@@]3(C)C[C@H](O)[C@@]12F | 13.3% [at 42.5 µM] (inactive) |

| Structure (SMILES) | activity change, negative = inhibition |
| --- | --- |
| NCCOCCN | -4.15% (inactive) |
| CC(=O)N[C@@H](CO)C(=O)N[C@@H](CC(=O)O)C(=O)N[C@@H](CCCCN)C(=O)N1CCC[C@H]1C(=O)O (Ac-SDKP-OH) | 6.93% [at 42.5 µM] (inactive) |
| CCc1occc(=O)c1O | -0.335% (inactive) |
| COC(=O)/C=C\C(=O)O | -1.03% (inactive) |
| COc1nc(N)nc2nc[nH]c12 | -1.79% (inactive) |
| CCCCCCCCCCCCCCC(=O)NC(CO)CCCCCCCCCCCCCC (stereo not given) | -0.19% (inactive) |
| CC(Oc1cc(Cl)ccc1Cl)C(=O)O (stereo not given) | -0.397% (inactive) |
| C/C(=C1\CCOC(=O)S1)N(C=O)Cc1cnc(C)nc1N | 7.16% [at 42.5 µM] (inactive) |
| CC(S)C(C)S (stereo not given) | 5.51% (inactive) |
| NC(=O)[C@@H]1CSSCCC(=O)N[C@@H](CCCCN=C(N)N)C(=O)NCC(=O)N[C@@H](CC(=O)O)C(=O)N[C@@H](Cc2c[nH]c3ccccc23)C(=O)N2CCC[C@H]2C(=O)N1 ([Mpa][hArg]GDWPC-NH2; disulfide 1-7) | 5.99% [at 42.5 µM] (inactive) |
| C=CC(=O)OCC1CCCO1 (stereo not given) | 7.29% (inactive) |
| CC(C)CCOC(=O)c1ccccc1 | 1.99% (inactive) |
| NCC1(Cc2noc(=O)[nH]2)CCCCC1 | -1.39% (inactive) |
| N#Cc1ccccc1O | -19.9% (inactive) |
| C/C(CC(C)C)=N\O | -1.23% (inactive) |
| CC1c2ccccc2CN1NC(=O)c1ccc(Cl)c(S(N)(=O)=O)c1 (stereo not given) | -0.231% [at 42.5 µM] (inactive) |
| CC(C)NCC(O)c1ccc2ccccc2c1 (stereo not given) | 2.58% [at 42.5 µM] (inactive) |
| CCCSSCCC | -8.91% (inactive) |
| COC(=O)CCCCC(=O)O | 9.89% (inactive) |
| CCn1cc(C(=O)O)c(=O)c2cnc(N3CCCC3)nc21 | 0.504% [at 8.39 µM] (inactive) |
